From PubChem BioAssay
T cruzi growth-1 – T. cruzi intracellular proliferation inhibitors, primary screen, cell-based, beta-gal Tulahuen parasites, NIH3T3 host, luminescence | actives 5.9% (n = 77,000) | AID 624255, 2012 | inhibition, % at 8.34 µM | T. cruzi beta-gal in NIH3T3, GalScreen luminescence, 90 h;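 active = mean inhibition above about 93%, with at least 55% of replicates each passing it, limit read from the data, passing the limit was not always enough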
C diff HTS – C. difficile growth inhibitors, primary screen, HTS; actives 0.25% (n = 86,000); AID 1259249, 2017; growth activity, negative = inhibition, % at 16 µg/mL (by protocol); Clostridium difficile clinical isolate growth, OD600, 24 h; hits give low values;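 active = mean growth activity at or below -80% and every replicate also at or below -80%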;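 note: 0% = DMSO wells and -100% = levofloxacin 16 µg/mL wells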
T cruzi growth-2 – T. cruzi intracellular proliferation inhibitors, confirmation, cell-based, NIH3T3 host, beta-gal parasite, luminescence, cherry-pick; inhibition, % at 8.35 µM; AID 651739, 2012; shares compounds with T cruzi growth-1; T. cruzi beta-gal in NIH3T3, GalScreen luminescence, 90 h; actives 72% (n = 5,600);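 active = mean replicate inhibition above about 95% and at least 55% of replicates individually reaching it, limit read from the data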
T cruzi growth-3 – inhibitors of intracellular T. cruzi replication, confirmation, NIH3T3 host cells, beta-gal parasites, cherry-pick, set 2. T. cruzi beta-gal in NIH3T3, GalScreen luminescence, 90 h. actives 21% (n = 5,600). AID 651740, 2012. shares compounds with T cruzi growth-1. inhibition, % at 2.09 µM;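 active = mean inhibition above about 95%, with at least 55% of replicates also reaching it, limit read from the data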;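 note: plate controls were neutral control median for no effect and positive control median for full effect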
NIH3T3 tox – cytotoxicity in mouse NIH/3T3 fibroblasts, confirmation, cytotoxicity control for T. cruzi proliferation inhibitor project, cell-based, cherry-pick, single point. actives 14% (n = 5,600). cytotoxicity (signal decrease), % at 8.35 µM. shares compounds with T cruzi growth-1. NIH/3T3 viability, CellTiter-Glo ATP luminescence, 90 h;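 active = mean signal decrease across replicates above about 35% based on untreated-well scatter, with enough replicates individually passing, limit read from the data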;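 note: 0% = median of neutral control wells and 100% = median of positive control wells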
NIH3T3 tox 2 – NIH/3T3 fibroblast cytotoxicity, confirmation, cytotoxicity control, cell-based, cherry-pick, single point, set 2; inhibition, % at 24.9 µM; AID 651744, 2012; actives 56% (n = 5,600); shares compounds with T cruzi growth-1; NIH/3T3 viability, CellTiter-Glo ATP luminescence, 90 h;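 active = mean loss of cell viability signal at or above a set limit, and enough replicates individually reaching it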;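 note: 0% = median of neutral control wells and 100% = median of positive control wells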
Numbers without * were called inactive. The full list was thinned out, with hits kept by preference.

For C[C@H](O)C#Cc1ccc([C@H]2[C@@H](CO)N3CCCCN(C(=O)c4cccc(F)c4)C[C@H]23)cc1 the results were T cruzi growth-1 56 and C diff HTS 5.
Screening C[C@@H]1CN([C@@H](C)CO)C(=O)c2cc(C3=CCCCC3)cnc2O[C@@H]1CN(C)Cc1cccc(F)c1 returned T cruzi growth-1 112*, C diff HTS 16, T cruzi growth-2 98*, T cruzi growth-3 54, NIH3T3 tox 4 and NIH3T3 tox 2 44*.
`Cn1cnc(CCNC(=O)C[C@@H]2CC[C@H]3[C@@H](COC[C@@H](O)CN3C(=O)C3CC3)O2)c1` gave T cruzi growth-1 104*, C diff HTS 8, T cruzi growth-2 102*, T cruzi growth-3 -25, NIH3T3 tox -23 and NIH3T3 tox 2 -23.
For C[C@H](O)C#Cc1cnc2c(c1)C(=O)N([C@H](C)CO)C[C@@H](C)[C@H](CN(C)C(=O)Nc1ccc(F)cc1)O2 the results were T cruzi growth-1 23.
For O=C(Nc1cccc(F)c1)N1CCCCN2[C@H](CO)[C@@H](c3ccc(C#CC4CC4)cc3)[C@H]2C1 the results were T cruzi growth-1 112*, C diff HTS 43, T cruzi growth-2 107*, T cruzi growth-3 80, NIH3T3 tox 26 and NIH3T3 tox 2 104*.
Screening O=C(C[C@@H]1CC[C@H]2[C@@H](COC[C@@H](O)CN2Cc2cc(F)ccc2F)O1)N[C@H]1CCN(Cc2ccccc2)C1 returned T cruzi growth-1 49 and C diff HTS 1.
C[C@@H]1CCCCO[C@@H](CN(C)CC2CCCCC2)[C@@H](C)CN([C@@H](C)CO)C(=O)c2cc(NS(=O)(=O)c3ccc(Cl)cc3)ccc2O1 was read as T cruzi growth-1 64 and C diff HTS -7.
`C[C@@H]1CN([C@H](C)CO)S(=O)(=O)c2ccc(C#Cc3cccc(F)c3)cc2O[C@@H]1CN(C)C` gave T cruzi growth-1 -81 and C diff HTS 5.
Screening COc1ccc(NC(=O)N(C)C[C@@H]2OCCCC[C@@H](C)Oc3ccc(NC(=O)Nc4ccc5c(c4)OCO5)cc3C(=O)N([C@@H](C)CO)C[C@H]2C)cc1 returned T cruzi growth-1 -21 and C diff HTS 3.
For C[C@@H]1CN([C@@H](C)CO)C(=O)c2c(c3ccccc3n2C)-c2ccccc2CO[C@@H]1CN(C)Cc1ccc(O)cc1 the results were C diff HTS -7.
`COc1ccc(NC(=O)N(C)C[C@@H]2Oc3ccc(NS(=O)(=O)c4ccc(OC)cc4)cc3CC(=O)N([C@H](C)CO)C[C@@H]2C)cc1` gave T cruzi growth-1 5 and C diff HTS 1.
`C[C@@H]1CCCCO[C@H](CN(C)S(=O)(=O)c2ccccc2)[C@H](C)CN([C@@H](C)CO)C(=O)c2cc(NS(=O)(=O)c3ccc(Cl)cc3)ccc2O1` gave T cruzi growth-1 118*, C diff HTS -16, T cruzi growth-2 92, T cruzi growth-3 88, NIH3T3 tox -4 and NIH3T3 tox 2 -10.
For C[C@H](O)C#Cc1cnc2c(c1)C(=O)N([C@@H](C)CO)C[C@@H](C)[C@@H](CN(C)Cc1cccc(F)c1)O2 the results were T cruzi growth-1 26 and C diff HTS 2.
Screening O=C(NCc1ccc(F)cc1)[C@@H]1[C@@H](CO)[C@@H]2Cn3c(cccc3=O)[C@H]1N2Cc1cccnc1 returned T cruzi growth-1 100*, C diff HTS -2, T cruzi growth-2 21, T cruzi growth-3 -8, NIH3T3 tox 17 and NIH3T3 tox 2 -2.
`CCCC#Cc1cnc2c(c1)C(=O)N([C@@H](C)CO)C[C@H](C)[C@H](CN(C)C(=O)Nc1c(C)noc1C)O2` gave T cruzi growth-1 -56 and C diff HTS 8.
For C[C@@H]1CN([C@@H](C)CO)C(=O)c2cc(NS(=O)(=O)c3cccs3)ccc2O[C@@H](C)CCCCO[C@H]1CN(C)Cc1ccc(C(F)(F)F)cc1 the results were T cruzi growth-1 95 and C diff HTS -2.
For C[C@@H]1CCCCO[C@H](CN(C)C(=O)Nc2ccc(F)cc2)[C@@H](C)CN([C@H](C)CO)C(=O)c2cc(NC(=O)NC3CCCCC3)ccc2O1 the results were T cruzi growth-1 -8 and C diff HTS 5.
Screening C[C@@H]1CCCCO[C@@H](CN(C)C(=O)Nc2ccc3c(c2)OCO3)[C@H](C)CN([C@H](C)CO)C(=O)c2cc(NC(=O)Nc3ccc4c(c3)OCO4)ccc2O1 returned T cruzi growth-1 39.
